According to PubChem BioAssay (NCI):
The panel holds about 83,000 compounds, 20% with a hit somewhere; the sample as a whole holds those more often.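 Results are percent growth after 48 hours of single-concentration exposure. 100 means growth as in untreated cells, lower positive values show inhibition; negative values down to -100 show cell death.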 Unmarked numbers belong to inactive results. Activity calls are given as the source filed them. The calls were made as follows: active = growth percent below 10; inactive = the rest.

Tests used:
Assay in all cases: NCI-60 one-dose screen, 48 h (100 = growth as untreated, 0 = no growth, -100 = all killed)
SK-MEL-2 melanoma = details: 10 µM unless noted
EKVX NSCLC = details: 10 µM
SN12C renal = details: 10 µM unless noted
TK-10 renal = details: 10 µM unless noted
ACHN renal = details: 10 µM unless noted
CAKI-1 renal = details: 10 µM unless noted
A498 renal = details: 10 µM unless noted
CCRF-CEM leukemia = details: 10 µM
MOLT-4 leukemia = details: 10 µM unless noted
UO-31 renal = details: 10 µM unless noted

SMILES | growth (SK-MEL-2 melanoma) | growth (EKVX NSCLC) | growth (SN12C renal) | growth (TK-10 renal) | growth (ACHN renal) | growth (CAKI-1 renal) | growth (A498 renal) | growth (CCRF-CEM leukemia) | growth (MOLT-4 leukemia) | growth (UO-31 renal)
C[C@H]1C[C@@H](n2cnc3c(N)nccc32)[C@H](O)[C@@H]1O | 106% | 96.3% | 92.3% | 119% | 101% | 116% | 120% | 23.6% | 65% | –
CC(C)(C)C(=O)OCOP(=O)(OCOC(=O)C(C)(C)C)C1CC(O)N(O)C1=O (stereo unspecified) | 45.9% | 66% | 11.6% | – | 42.7% | – | – | 4.09% (active) | – | 18.6%
CCOC(=O)CCCCCCCCC(=O)OCC | 112% | 118% | – | 104% | 113% | 105% | 93.9% | 107% | 95.2% | 95.7%
CC(=O)Nc1nc(C)c(C(=O)NN)s1 | 24.7% | 143% | 95.2% | – | – | 125% | 106% | 94.9% | 111% | 86.1%
Cc1sc(NC(=O)c2ccc(C(C)(C)C)cc2)c(C(=O)O)c1C | 103% | 51.1% | – | 68.4% | 38.8% | 41.9% | 78.6% | 48.7% | 50.3% | 89.9%
CCOC(=O)c1c(C)oc2ncnc(Nc3ccc(NC(=O)Nc4ccc(CC)cc4)cc3)c12 | 120% | 102% | 107% | – | – | 98.4% | 109% | 93.8% | 98.7% | 94.8%
N/C(=N\O)c1ccncc1 | 100% | 98.9% | 106% | – | 103% | – | – | 106% | – | 88%
COc1cccc2c1nc1cccc(OC)c1[n+]2[O-] | 35.6% | 57.8% | – | 75.8% | 2.52% (active) | 52.8% | 65.4% | 3.09% (active) | -1.14% (active) | -0.522% (active)
CCN(CC)C(=O)C1(C)CCCC2(C)c3cc(OC(C)=O)ccc3CCC12 (stereo unspecified) | 80.3% | – | 91.7% | 78.1% | 80.7% | 76.8% | 83.9% | – | – | 54.4%
Oc1ccc(CN(Cc2ccc(C(F)(F)F)cc2)Cc2ccc(O)c3ncccc23)c2cccnc12 | 24.5% | 19% | – | – | 9.38% (active) | 5.6% (active) | 41.6% | 8.17% (active) | 10.4% | 4.59% (active)
O=C1C(Br)=CC2C1C1C3CCC3C2(Br)C12OCCO2 (stereo unspecified) | 21.7% | – | 41.8% | 28.8% | 32.5% | -19.3% (active) | 52.4% | -3.12% (active) | 15.7% | 62%
CNCCCNCCCCNCCCN1C(=O)c2ccc3c4c(ccc(c24)C1=O)C(=O)N(CCCNCc1ccccc1OC)C3=O | 14% | – | 24.6% | 41.9% | 26% | 28.6% | 45.1% | 45.8% | 24.9% | 16.8%
CC1=C[C@@H]2c3c(c(O)c(O)c4oc5cc(O)cc(O)c5c(=O)c34)[C@@H](c3cc(O)c(O)c4oc5cc(O)cc(O)c5c(=O)c34)[C@@H]2C(C)(C)C1 | -22.2% (active) | 8.51% (active) | – | 13.8% | 12.4% | 19.8% | -14% (active) | – | 4.1% (active) | -10.2% (active)
CC(C)OC(=O)[C@H](C)N[P@@](=O)(OC[C@@]1(C)O[C@@H](n2cc(F)c(N)nc2=O)C[C@@H]1O[P@](=O)(N[C@@H](C)C(=O)OC(C)C)Oc1ccccc1)Oc1ccccc1 | 122% | 109% | – | 101% | 92.4% | 94.6% | 45% | 61.4% | 67.5% | 98.6%
Cc1c(O)c(N=Nc2ccc(C(=O)O)c(O)c2)c2ccccc2c1O | 92.7% | – | 96.3% | 116% | 97.6% | 84.5% | 86.3% | – | – | 74.3%
Cc1ccc([C@@H]2C[C@H](O)Cc3ccccc3N2)s1 | 141% | 97.6% | – | 119% | 104% | – | 91.2% | 105% | 95.7% | –

SMILES | growth (SK-MEL-2 melanoma) | growth (EKVX NSCLC) | growth (SN12C renal) | growth (TK-10 renal) | growth (ACHN renal) | growth (CAKI-1 renal) | growth (A498 renal) | growth (CCRF-CEM leukemia) | growth (MOLT-4 leukemia) | growth (UO-31 renal)
CC(C)(CNC1CCCCC1)OC(=O)c1ccccc1 | 116% | – | 95.1% | 104% | 108% | 102% | 103% | 84.7% | 93.8% | 77.2%
O=C(/C(Br)=C/c1ccccc1)c1ccccc1 | 15.2% | 109% | – | 3.38% (active) | -71.3% (active) | -28.4% (active) | – | – | -25.2% (active) | -62.5% (active)
S=C(N/N=C/c1cc(Cl)cc(Cl)c1)NC12CC3CC(CC(C3)C1)C2 | 116% | – | 88.6% | 11.1% | 4.44% (active) | -1.81% (active) | 57.1% | 50.8% | 94.1% | 69%
CC(C)OC(=O)c1ccc2n1CCCc1cnc(Nc3ccccc3)nc1-2 | 66.3% | 57.6% | – | 85.3% | 74.8% | 65.6% | 63.5% | 72.3% | 73.8% | 64.2%
CCOC(=O)c1ccc2n1CCCc1cnc(NC(C)=O)nc1-2 | 102% | 98.5% | – | 107% | 99.3% | 92.1% | 74.3% | 93.9% | 108% | 89.5%
COC(=O)/C=C/c1cc(O)c2oc(-c3ccc(O)c(O)c3)c(C(=O)OC)c2c1 | 43% | 49.7% | – | – | 30.2% | 19.9% | 18.2% | 3.32% (active) | 19.2% | 22.6%
Cn1c2c(cc(S(=O)(=O)c3ccccc3)c1=O)CCc1c-2cnn1-c1ccc(Cl)cc1 | -9.09% (active) | 5.95% (active) | – | 34.6% | 6.4% (active) | – | -14.5% (active) | 98.2% | 57.5% | -14.2% (active)
COC1NC(Cl)=C(C#N)C(C#N)(C#N)C1(C)C (stereo unspecified) | 99.1% | 86.4% | – | 113% | 105% | 104% | 110% | 109% | 89.2% | 85.5%
CSC1=Nc2c(c(C)c(-c3ccccc3)n2CCCCl)C2=NC(=O)CN12 | 75.4% | 54.2% | – | 105% | 88.3% | 57.7% | 46.9% | 51.9% | 50.6% | –
COc1cc2c(cc1OC)C(Cc1cc(OC)c(OC)cc1[N+](=O)[O-])=NCC2 | 92.9% | 92.8% | – | 73.4% | 85.2% | 87.9% | 56.4% | – | 92.4% | 66.9%
Oc1ccc(Br)cc1/C=N/NC(=S)NC12CC3CC(CC(C3)C1)C2 | 48.2% | – | 20.1% | 27.9% | 2.67% (active) | -35.3% (active) | 53.3% | – | – | -2.23% (active)
CCCCCCC(C)N(CC(C)(C)O)C(=O)c1ccc([N+](=O)[O-])cc1 (stereo unspecified) | 89.7% | – | 104% | 92.6% | 107% | 108% | 101% | 74.8% | 90.4% | 58.6%
O=c1[nH]c(=S)[nH]c(O)c1/C=C1\C=Nc2ccccc21 | 128% | 75.1% | – | 86.9% | 82.5% | 27.3% | – | – | 42.4% | 31.1%
CCCCN(CCC)CCCCCCCCCCN1CCCc2ccccc21 | 92.3% | 64.3% | – | 82.7% | 82.7% | 63.2% | – | 26.8% | 50.5% | 54.3%
O=C(/C=C\c1ccc(NCc2ccc(C(=O)O)cc2)cc1)CCl | 97% | – | 79.7% | 93.4% | 93.3% | 105% | 55.6% | -8.72% (active) | 6.28% (active) | 78.6%
COc1ccc(/C=C2\CCCC3=C2N=C2SC=NN2C3c2ccc(OC)c(OC)c2)cc1OC (stereo unspecified) | 109% | – | 40.7% | 60.9% | 37.4% | 32.5% | 42.8% | 7.48% (active) | 54.7% | 40%
